MITF act – increases MITF-driven TRPM1 promoter luciferase signal. SK-MEL-5 TRPM1-promoter luciferase, 24 h; % of positive control, neutral wells = 0. activation, % at 12.5 µM. 0.75% of 300,000 active. AID 588334;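 active = mean activation of at least 80% with every replicate also reaching 80%; inconclusive = mean reaches 80% but some replicate falls short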;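 also: 0% = neutral control wells and 100% = parthenolide positive control wells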
GAA850 FXN act – increases GAA850 frataxin promoter reporter activity. AID 540364. 0.56% of 360,000 active. HEK293 lucGAA850 FXN promoter luciferase reporter, 24 h; percent of 10 µM SAHA response. activation, % at 6 µM;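 active = activation above the average of all compounds screened plus 3 SD, cutoff fixed separately per campaign, cut at about 7.5% in these data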;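 also: 0% = DMSO wells and 100% = 10 µM SAHA wells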
esBAF inh – inhibitors of esBAF chromatin remodeling in mouse ES cells; Bmi1-luciferase knock-in reporter, 24 h; 100% = twice the neutral-well signal; reporter increase, % at 12.5 µM; 2% of 350,000 active; AID 602393; in the data active = activation above about 40%; inconclusive = no clear call, values can overlap the other calls;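 also: 0% = median of the plate's neutral control wells and 100% = double that signal; a rise in the Bmi1 reporter signal indicates esBAF inhibition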
Wnt act – activators of Wnt/beta-catenin signaling; activation, % at 9.35 µM; 1.2% of 300,000 active; Wnt/beta-catenin reporter cell assay, activator, plate reader; in the data active = activation above about 30%, passing the limit was not always enough; inconclusive = no clear call, values can overlap the other calls;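 also: 0% = neutral control wells and 100% = positive control wells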
AHR activator – activates the human aryl hydrocarbon receptor. P35869. AHR-responsive luciferase reporter cells, luminescence. activation, % at 5 µM. 2.5% of 320,000 active. AID 2796; in the data active = activation above about 47%;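 also: 0% = vehicle wells and 100% = reference agonist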
Target sequence (P35869 whole entry, looked up): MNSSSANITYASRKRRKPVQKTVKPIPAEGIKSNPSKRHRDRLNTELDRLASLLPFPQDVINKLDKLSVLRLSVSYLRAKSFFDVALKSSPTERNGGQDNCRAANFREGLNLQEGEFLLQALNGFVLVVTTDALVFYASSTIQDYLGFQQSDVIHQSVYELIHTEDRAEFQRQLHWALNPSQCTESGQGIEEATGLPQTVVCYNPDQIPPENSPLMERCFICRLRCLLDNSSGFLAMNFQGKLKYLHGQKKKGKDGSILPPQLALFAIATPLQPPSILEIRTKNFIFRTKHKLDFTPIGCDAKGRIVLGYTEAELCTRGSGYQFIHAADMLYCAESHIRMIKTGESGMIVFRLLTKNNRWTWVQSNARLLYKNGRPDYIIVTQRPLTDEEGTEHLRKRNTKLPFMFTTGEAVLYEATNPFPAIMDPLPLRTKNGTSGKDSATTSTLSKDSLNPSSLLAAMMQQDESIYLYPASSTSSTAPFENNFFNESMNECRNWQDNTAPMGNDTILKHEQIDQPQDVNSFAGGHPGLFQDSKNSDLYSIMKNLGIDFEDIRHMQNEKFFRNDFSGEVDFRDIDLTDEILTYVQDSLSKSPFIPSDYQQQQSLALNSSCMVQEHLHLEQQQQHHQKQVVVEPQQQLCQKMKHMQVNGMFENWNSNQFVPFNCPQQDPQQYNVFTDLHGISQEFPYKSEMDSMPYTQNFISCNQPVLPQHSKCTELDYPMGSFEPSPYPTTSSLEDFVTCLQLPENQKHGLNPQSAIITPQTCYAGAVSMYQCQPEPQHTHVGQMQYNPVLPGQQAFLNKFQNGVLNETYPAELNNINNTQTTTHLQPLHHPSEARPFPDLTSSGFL
* marks the source's active call; other numbers are inactive results; ? = inconclusive; . = no result shown. This is a sample that favours compounds with a hit; in the whole collection about 4.2% have one here.

SMILES	MITF act	GAA850 FXN act	esBAF inh	Wnt act	AHR activator
COC(=O)CSc1nc2ccccc2c(=O)n1C	3	3	-1	42*	0
CC(=O)c1cccc(NC(=O)CCCOc2ccc(C)cc2)c1	-7	0	0	1	0
CC(C)c1cc(C(=O)Nc2ccc3c(c2)OCO3)no1	10	2	1	25	40
CC1CCCN(C(=O)COC(=O)Cc2c(F)cccc2Cl)C1 (stereo not drawn)	60	1	45*	14	0
O=C(Cc1ccccc1)N[C@@H]1CC[C@H](CC(=O)N2CCOCC2)O[C@H]1CO	.	.	-6	.	.
C/C(=N/NC(=O)c1ccoc1C)C12CC3CC(CC(C3)C1)C2	-6	3	57*	.	9
Cc1ccc(N2C(=O)CC(c3c[nH]c4ccccc34)C2=O)cc1 (stereo not drawn)	7	0	.	-3	4
COc1ccccc1-c1sc2cc3c(cc2c1C#Cc1cncn1C)OCO3	3	0	6	1	65*
COc1ccccc1C(=O)Nc1cccc(N(C)S(C)(=O)=O)c1	.	2	6	.	51*
Nc1ccc2c(c1)C(=O)c1ccccc1-2	.	0	15	32*	-5
CCCCC(=O)Nc1ccc(Br)cn1	26	-1	24	10	1
C[C@H](CO)N1C[C@H](C)[C@H](CN(C)C(=O)Cc2cccnc2)Oc2ncc(C3=CCCCC3)cc2C1=O	.	.	-5	.	.
CCCNC(=O)C[C@H]1CC[C@H]2[C@@H](COC[C@H](O)CN2C(=O)c2cccnc2)O1	.	.	3	.	.
CC(C)C(=O)Nc1cccc(NC(=S)NC(=O)c2ccc(Cl)cc2)c1	.	1	34	.	7
Cc1ccccc1-c1nc2cc(N)ccc2o1	32	2	-6	2	4
Nc1ncnc2c1ncn2C1OC(CO)C2OC21 (stereo not drawn)	.	.	.	-1	.
Cc1cc(=O)oc2cc(NC(=O)c3cc(F)ccc3F)ccc12	64	3	53*	44*	1
COc1cc(/C=C(\C#N)c2nc3ccc(C)cc3[nH]2)cc([N+](=O)[O-])c1O	25	4	.	3	.
COc1ccc(CNC(=O)Nc2ccc(OC)cc2)cc1	-5	0	-1	.	-4
Oc1ccc(Br)cc1-c1cc(-c2ccc(Cl)cc2)n[nH]1	-4	1	.	.	49*
COc1ccc(C(=O)O/N=C(\N)c2ccncc2)cc1OC	14	1	23	.	19
O=C(C[C@@H]1C=C[C@@H](NC(=O)NC2CCCCC2)[C@H](CO)O1)NCc1ccccc1	.	.	-2	.	.
CN1[C@@H]2Cn3c(ccc(-c4cccnc4)c3=O)[C@H]1[C@@H](C(=O)NCCc1ccccc1)[C@@H]2CO	.	.	1	.	.
COC(=O)c1ccsc1NC(=O)c1ccco1	5	1	-5	1	3
O=C(Nc1cccc2cccnc12)c1ccc(Cl)cc1	.	5	45*	5	.
SMILES	MITF act	GAA850 FXN act	esBAF inh	Wnt act	AHR activator
Cc1ccc(-c2n[nH]c(=S)n2/N=C/c2cccs2)cc1	0	1	-3	0	55*
Nc1ncn([C@@H]2O[C@H](CO)[C@@H](O)[C@H]2O)c(=O)n1	-77	-12	67*	-11	-3
COc1cc(NC(=O)C(C)C)ccc1NC(=O)c1ccco1	91*	5	17	-2	-4
Fc1ccc(NC(=S)Nc2cccc3ccccc23)cc1F	-15	1	2	23	74*
COc1ccc(S(=O)(=O)N(C)C[C@@H]2OCCCC[C@@H](C)Oc3ccc(NS(=O)(=O)c4ccccc4)cc3C(=O)N([C@H](C)CO)C[C@H]2C)cc1	.	.	2	.	.
Cc1ccc(C(=O)Nc2ccc(N3CCCCC3)cc2)cc1	106*	4	40	?	-2
Cc1noc(C)c1NC(=O)N[C@H]1CC[C@@H](CCNC(=O)C2CCCCC2)O[C@H]1CO	.	.	-4	.	.
O=C(O)/C=C/C(=O)c1ccc2c(c1)CCc1ccccc1-2	-69	-2	44*	19	7
Cc1ccc2c(C)c(C(=O)Nc3ccc(S(N)(=O)=O)cc3)oc2c1C	21	0	-3	30*	-2
Cc1noc(C)c1S(=O)(=O)Nc1ccc2c(c1)C(=O)N([C@H](C)CO)C[C@@H](C)[C@H](CN(C)Cc1ccccc1)O2	.	.	-1	.	.
O=C(NCc1ccco1)c1ccccc1	.	2	1	1	1
Fc1cccc(CSc2ccc(-c3ccco3)nn2)c1	38	5	66*	30*	-10
Cc1ccc(NC(=O)Nc2ccc3c(c2)OCO3)cc1F	126*	1	.	0	46
Cc1cc(C)nc(N/N=C/C=C/c2ccccc2)n1	17	1	31	.	33
O=C(/C=C/c1ccccc1)Nc1cccnc1Cl	60	2	?	14	20
O=C(C[C@@H]1CC[C@H](NC(=O)C2CC2)[C@H](CO)O1)Nc1nccs1	.	.	1	.	.
O=C(NCC[C@@H]1CC[C@@H](NC(=O)C2CC2)[C@H](CO)O1)Nc1ccc(Cl)cc1	.	.	25	.	.
Cc1ccccc1OCC(=O)Nc1ccc2c(c1)OCCO2	125*	0	.	38*	4
O=C(Nc1ccccc1)N1C[C@H]2[C@@H](c3ccccc31)[C@H](CO)N2C(=O)c1cccnc1	.	.	18	.	.
OC[C@H]1Nc2ccc(C#Cc3ccc(F)cc3)cc2[C@H]2[C@@H]1CCN2Cc1nccs1	.	.	4	.	.
O=C(CSc1nnc2ccc(-c3cccnc3)nn12)Nc1ccc(F)cc1F	-9	3	-3	-3	79*
Cc1ccc2nc(NC(=O)COC(=O)c3ccncc3)sc2c1	72	4	.	26	13
CN(C)C(=O)C[C@@H]1C=C[C@@H](NC(=O)Nc2cccc(F)c2)[C@@H](CO)O1	.	.	-1	.	.
Cc1onc(C(=O)Nc2sc3c(c2C#N)CCCC3)c1[N+](=O)[O-]	1	2	.	35*	18
COc1ccc(C(=O)Nc2ccc3c(c2)nc(CCNC(=O)c2ccco2)n3C)cc1	37	2	48*	16	8
CN(C)c1ccc(-c2nnc(-c3ccccc3F)o2)cc1	-2	4	-26	11	63*
C[C@H]1CN([C@@H](C)CO)C(=O)Cc2cc(NC(=O)Nc3ccc(F)cc3)ccc2O[C@H]1CN(C)C(=O)Nc1ccc2c(c1)OCO2	.	.	2	.	.
O=C(CC(F)(F)F)N1C[C@H]2[C@@H](c3ccccc31)[C@H](CO)N2Cc1cccnc1	.	.	0	.	.
CN(C)c1ccc(NC(=O)/C=C/c2ccccc2Cl)cc1	92*	3	.	42*	46
CC(=O)c1ccc(Nc2nc(C)cc(C)n2)cc1	66	2	50*	22	-4

Screening data: PubChem, several laboratories
